This is an account of results in the supplement of paper PMC11732987, “Enantioselective OTUD7B fragment discovery through chemoproteomics screening and high-throughput optimisation” (Communications Chemistry, 2025).

What all share (test): log2 ratio of Biotin-Ahx-Ub-VS probe labelling (fragment/DMSO); higher = less target engagement (more negative = stronger competition), active = hit call of the paper (q ≤ 0.05, log2 ratio ≤ -1)
What all share (conditions): compound concentration: 200 uM; treatment time: 3 h

Experiment [1] addresses T1, USP42 (UniProt Q9H9J4).
T1 sequence (whole entry): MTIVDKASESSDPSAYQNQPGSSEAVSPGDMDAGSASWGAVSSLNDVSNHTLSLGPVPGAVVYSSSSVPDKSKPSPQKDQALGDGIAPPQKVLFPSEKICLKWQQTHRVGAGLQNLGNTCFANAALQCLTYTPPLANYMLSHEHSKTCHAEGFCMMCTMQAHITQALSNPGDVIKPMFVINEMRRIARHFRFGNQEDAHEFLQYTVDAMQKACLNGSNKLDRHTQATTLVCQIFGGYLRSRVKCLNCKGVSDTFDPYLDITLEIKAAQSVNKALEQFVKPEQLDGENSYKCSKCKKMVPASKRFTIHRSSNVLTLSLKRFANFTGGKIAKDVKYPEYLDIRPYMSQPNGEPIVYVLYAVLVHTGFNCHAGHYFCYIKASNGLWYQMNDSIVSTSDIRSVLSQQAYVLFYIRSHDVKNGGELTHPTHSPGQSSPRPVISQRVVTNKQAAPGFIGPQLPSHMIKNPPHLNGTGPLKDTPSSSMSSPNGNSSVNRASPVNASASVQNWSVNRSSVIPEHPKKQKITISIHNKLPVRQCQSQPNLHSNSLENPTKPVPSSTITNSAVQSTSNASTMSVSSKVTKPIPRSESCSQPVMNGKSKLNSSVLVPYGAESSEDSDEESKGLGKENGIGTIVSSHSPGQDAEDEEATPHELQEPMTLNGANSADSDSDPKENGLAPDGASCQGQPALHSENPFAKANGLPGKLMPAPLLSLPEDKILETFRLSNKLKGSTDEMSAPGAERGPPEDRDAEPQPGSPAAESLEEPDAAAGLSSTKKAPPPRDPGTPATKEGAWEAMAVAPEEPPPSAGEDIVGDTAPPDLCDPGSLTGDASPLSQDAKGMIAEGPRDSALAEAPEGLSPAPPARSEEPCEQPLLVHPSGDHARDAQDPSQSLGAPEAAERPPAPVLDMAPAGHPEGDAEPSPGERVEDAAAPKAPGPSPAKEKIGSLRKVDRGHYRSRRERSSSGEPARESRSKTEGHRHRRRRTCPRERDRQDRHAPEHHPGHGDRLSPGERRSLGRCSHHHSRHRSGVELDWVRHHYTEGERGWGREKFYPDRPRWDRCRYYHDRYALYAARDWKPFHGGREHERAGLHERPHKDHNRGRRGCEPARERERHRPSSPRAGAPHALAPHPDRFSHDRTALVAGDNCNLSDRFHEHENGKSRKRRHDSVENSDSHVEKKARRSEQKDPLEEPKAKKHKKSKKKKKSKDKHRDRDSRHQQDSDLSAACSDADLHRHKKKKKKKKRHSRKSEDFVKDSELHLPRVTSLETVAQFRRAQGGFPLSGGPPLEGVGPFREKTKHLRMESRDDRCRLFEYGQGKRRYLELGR
In a few lines:
(§1)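 Triplicate samples of HEK293T lysate, 495 µg each, received fragment at 200 µM or vehicle for 3 h, followed by Biotin-Ahx-Ub-VS (0.5 µM final) for 1 h. After NeutrAvidin enrichment of labelled DUBs and LysC/trypsin digestion, peptides were run by diaPASEF LC-MS/MS. The values are average log2 fragment/vehicle ratios from global-median-normalised Spectronaut label-free quantities, tested by unpaired t-test on proteins having ≥2 unique peptides.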

In experiment [2] the target is USP46 (UniProt P62068). In a few lines:
as §1

For experiment [3], the target named is T2, USP47 (UniProt Q96K76).
T2 sequence (whole entry): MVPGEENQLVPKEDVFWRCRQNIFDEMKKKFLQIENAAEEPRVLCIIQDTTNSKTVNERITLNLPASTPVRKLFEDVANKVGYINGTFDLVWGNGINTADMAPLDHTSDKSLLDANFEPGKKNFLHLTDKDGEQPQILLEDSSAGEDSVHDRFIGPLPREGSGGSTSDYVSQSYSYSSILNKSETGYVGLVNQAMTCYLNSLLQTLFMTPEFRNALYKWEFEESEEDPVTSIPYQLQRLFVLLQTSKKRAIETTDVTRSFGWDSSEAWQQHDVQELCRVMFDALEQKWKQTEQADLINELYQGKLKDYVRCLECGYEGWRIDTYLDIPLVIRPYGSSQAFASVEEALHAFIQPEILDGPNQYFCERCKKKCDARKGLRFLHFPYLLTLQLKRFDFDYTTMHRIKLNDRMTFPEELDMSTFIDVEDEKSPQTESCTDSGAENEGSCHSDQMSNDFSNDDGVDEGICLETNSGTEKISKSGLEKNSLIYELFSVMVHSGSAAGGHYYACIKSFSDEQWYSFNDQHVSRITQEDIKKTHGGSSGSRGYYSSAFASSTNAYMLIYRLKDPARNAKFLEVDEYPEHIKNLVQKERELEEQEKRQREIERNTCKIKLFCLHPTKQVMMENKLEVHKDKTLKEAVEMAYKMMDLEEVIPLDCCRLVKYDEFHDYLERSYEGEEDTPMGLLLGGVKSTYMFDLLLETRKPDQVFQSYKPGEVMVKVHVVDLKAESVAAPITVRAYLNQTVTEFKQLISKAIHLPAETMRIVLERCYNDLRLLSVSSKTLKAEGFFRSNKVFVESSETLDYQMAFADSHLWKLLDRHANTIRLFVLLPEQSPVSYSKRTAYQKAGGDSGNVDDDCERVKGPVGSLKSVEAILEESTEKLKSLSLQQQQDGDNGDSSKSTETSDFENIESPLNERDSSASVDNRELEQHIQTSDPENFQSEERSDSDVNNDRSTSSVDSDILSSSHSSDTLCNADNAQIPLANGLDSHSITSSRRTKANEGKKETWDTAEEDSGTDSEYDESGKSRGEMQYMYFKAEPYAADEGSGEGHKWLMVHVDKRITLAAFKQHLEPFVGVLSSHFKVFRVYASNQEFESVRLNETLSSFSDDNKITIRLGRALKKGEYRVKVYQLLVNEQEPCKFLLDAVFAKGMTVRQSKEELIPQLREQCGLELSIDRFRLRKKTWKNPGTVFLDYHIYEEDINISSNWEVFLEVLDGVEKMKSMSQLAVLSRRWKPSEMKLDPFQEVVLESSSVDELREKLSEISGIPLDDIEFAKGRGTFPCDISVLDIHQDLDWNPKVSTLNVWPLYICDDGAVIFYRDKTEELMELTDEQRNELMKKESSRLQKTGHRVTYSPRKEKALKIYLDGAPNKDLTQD
In a few lines:
as §1

For experiment [4], the target named is T3, USP48 (UniProt Q86UV5).
T3 sequence (whole entry): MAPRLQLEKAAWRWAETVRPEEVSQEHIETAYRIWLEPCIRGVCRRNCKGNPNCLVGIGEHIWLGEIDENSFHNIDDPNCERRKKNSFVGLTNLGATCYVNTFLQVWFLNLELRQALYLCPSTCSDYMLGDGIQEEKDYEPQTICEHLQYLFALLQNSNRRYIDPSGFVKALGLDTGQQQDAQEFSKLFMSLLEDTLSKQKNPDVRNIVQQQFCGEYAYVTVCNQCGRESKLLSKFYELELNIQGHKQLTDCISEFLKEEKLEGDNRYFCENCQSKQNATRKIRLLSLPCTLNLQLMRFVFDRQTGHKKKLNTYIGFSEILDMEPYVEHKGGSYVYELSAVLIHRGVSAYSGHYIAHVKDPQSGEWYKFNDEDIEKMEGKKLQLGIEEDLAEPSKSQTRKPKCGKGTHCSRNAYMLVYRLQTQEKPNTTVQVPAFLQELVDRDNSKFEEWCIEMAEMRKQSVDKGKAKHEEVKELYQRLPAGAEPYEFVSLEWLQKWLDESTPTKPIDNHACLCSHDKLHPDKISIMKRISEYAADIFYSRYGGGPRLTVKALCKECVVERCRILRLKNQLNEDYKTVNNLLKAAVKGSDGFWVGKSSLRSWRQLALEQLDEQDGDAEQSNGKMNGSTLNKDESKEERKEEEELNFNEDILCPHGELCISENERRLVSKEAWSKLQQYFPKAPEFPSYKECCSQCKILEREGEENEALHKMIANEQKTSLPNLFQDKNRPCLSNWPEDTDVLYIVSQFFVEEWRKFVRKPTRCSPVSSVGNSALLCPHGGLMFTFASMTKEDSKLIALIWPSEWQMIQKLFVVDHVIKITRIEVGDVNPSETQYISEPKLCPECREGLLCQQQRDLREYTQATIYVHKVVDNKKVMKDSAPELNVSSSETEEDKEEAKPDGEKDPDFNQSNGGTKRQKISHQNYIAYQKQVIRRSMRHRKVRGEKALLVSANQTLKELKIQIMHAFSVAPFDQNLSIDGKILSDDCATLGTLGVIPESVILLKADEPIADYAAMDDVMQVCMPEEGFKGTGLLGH
An outline of the steps:
as §1

Experiment [5] addresses T4, USP5 (UniProt P45974).
T4 sequence (whole entry): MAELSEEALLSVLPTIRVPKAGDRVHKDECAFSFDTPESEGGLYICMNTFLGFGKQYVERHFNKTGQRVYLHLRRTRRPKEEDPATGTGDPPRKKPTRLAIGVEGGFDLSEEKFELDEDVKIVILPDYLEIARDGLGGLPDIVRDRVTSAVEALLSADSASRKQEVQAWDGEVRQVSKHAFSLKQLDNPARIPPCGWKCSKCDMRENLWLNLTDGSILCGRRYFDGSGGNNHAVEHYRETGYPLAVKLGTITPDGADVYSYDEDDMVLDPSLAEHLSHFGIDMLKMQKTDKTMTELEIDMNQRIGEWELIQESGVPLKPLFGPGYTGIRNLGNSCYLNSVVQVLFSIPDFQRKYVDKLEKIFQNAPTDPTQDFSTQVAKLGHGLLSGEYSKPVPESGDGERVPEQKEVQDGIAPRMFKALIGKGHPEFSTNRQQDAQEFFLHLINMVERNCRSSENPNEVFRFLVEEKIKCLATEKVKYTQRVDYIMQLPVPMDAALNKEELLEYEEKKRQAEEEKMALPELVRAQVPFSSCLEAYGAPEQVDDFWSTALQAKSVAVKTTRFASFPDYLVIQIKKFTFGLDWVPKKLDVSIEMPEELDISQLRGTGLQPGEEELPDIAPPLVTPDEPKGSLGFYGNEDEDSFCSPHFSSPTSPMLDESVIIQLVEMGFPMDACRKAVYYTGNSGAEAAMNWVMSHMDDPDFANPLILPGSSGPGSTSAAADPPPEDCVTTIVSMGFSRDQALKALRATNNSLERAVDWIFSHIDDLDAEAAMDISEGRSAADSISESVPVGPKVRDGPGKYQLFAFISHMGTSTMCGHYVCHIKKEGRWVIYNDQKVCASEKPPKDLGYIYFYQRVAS
An outline of the steps: as §1

The target in experiment [6] is USP54 (UniProt Q70EL1). In a few lines:
as §1

The target in experiment [7] is USP7 (UniProt Q93009). An outline of the steps:
as §1

The target in experiment [8] is T5, USP8 (UniProt P40818).
T5 sequence (whole entry): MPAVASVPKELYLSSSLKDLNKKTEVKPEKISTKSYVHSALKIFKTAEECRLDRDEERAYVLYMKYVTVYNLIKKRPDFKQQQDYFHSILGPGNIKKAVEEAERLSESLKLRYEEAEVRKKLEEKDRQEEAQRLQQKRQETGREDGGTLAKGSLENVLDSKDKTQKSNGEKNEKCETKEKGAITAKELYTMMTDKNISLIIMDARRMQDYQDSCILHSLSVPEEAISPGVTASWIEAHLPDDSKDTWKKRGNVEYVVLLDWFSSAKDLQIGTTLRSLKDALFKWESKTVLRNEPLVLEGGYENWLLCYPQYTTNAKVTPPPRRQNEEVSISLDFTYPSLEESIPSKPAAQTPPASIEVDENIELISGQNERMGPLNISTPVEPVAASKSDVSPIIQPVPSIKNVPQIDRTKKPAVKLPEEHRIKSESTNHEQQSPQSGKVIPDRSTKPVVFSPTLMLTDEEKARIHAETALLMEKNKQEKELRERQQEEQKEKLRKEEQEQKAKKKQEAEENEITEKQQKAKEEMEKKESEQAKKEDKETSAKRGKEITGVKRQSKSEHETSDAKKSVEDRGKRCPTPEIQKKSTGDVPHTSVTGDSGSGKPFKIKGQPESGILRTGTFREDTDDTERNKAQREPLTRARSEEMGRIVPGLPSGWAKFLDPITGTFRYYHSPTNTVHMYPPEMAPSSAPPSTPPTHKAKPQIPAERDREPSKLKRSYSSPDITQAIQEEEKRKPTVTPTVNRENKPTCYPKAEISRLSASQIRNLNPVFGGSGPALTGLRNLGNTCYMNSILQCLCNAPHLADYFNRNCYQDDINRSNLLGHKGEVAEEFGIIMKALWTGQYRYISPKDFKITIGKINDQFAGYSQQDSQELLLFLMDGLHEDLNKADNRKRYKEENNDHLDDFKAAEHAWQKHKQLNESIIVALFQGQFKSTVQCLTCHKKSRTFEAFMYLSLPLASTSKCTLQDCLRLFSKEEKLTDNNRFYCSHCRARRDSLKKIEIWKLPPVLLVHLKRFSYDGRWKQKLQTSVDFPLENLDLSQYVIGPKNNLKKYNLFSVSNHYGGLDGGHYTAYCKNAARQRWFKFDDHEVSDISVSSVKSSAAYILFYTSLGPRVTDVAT
In a few lines: as §1

In experiment [9] the target is USP9X (UniProt Q93008). In a few lines: as §1
USP9X, sequence (Q93008 whole entry): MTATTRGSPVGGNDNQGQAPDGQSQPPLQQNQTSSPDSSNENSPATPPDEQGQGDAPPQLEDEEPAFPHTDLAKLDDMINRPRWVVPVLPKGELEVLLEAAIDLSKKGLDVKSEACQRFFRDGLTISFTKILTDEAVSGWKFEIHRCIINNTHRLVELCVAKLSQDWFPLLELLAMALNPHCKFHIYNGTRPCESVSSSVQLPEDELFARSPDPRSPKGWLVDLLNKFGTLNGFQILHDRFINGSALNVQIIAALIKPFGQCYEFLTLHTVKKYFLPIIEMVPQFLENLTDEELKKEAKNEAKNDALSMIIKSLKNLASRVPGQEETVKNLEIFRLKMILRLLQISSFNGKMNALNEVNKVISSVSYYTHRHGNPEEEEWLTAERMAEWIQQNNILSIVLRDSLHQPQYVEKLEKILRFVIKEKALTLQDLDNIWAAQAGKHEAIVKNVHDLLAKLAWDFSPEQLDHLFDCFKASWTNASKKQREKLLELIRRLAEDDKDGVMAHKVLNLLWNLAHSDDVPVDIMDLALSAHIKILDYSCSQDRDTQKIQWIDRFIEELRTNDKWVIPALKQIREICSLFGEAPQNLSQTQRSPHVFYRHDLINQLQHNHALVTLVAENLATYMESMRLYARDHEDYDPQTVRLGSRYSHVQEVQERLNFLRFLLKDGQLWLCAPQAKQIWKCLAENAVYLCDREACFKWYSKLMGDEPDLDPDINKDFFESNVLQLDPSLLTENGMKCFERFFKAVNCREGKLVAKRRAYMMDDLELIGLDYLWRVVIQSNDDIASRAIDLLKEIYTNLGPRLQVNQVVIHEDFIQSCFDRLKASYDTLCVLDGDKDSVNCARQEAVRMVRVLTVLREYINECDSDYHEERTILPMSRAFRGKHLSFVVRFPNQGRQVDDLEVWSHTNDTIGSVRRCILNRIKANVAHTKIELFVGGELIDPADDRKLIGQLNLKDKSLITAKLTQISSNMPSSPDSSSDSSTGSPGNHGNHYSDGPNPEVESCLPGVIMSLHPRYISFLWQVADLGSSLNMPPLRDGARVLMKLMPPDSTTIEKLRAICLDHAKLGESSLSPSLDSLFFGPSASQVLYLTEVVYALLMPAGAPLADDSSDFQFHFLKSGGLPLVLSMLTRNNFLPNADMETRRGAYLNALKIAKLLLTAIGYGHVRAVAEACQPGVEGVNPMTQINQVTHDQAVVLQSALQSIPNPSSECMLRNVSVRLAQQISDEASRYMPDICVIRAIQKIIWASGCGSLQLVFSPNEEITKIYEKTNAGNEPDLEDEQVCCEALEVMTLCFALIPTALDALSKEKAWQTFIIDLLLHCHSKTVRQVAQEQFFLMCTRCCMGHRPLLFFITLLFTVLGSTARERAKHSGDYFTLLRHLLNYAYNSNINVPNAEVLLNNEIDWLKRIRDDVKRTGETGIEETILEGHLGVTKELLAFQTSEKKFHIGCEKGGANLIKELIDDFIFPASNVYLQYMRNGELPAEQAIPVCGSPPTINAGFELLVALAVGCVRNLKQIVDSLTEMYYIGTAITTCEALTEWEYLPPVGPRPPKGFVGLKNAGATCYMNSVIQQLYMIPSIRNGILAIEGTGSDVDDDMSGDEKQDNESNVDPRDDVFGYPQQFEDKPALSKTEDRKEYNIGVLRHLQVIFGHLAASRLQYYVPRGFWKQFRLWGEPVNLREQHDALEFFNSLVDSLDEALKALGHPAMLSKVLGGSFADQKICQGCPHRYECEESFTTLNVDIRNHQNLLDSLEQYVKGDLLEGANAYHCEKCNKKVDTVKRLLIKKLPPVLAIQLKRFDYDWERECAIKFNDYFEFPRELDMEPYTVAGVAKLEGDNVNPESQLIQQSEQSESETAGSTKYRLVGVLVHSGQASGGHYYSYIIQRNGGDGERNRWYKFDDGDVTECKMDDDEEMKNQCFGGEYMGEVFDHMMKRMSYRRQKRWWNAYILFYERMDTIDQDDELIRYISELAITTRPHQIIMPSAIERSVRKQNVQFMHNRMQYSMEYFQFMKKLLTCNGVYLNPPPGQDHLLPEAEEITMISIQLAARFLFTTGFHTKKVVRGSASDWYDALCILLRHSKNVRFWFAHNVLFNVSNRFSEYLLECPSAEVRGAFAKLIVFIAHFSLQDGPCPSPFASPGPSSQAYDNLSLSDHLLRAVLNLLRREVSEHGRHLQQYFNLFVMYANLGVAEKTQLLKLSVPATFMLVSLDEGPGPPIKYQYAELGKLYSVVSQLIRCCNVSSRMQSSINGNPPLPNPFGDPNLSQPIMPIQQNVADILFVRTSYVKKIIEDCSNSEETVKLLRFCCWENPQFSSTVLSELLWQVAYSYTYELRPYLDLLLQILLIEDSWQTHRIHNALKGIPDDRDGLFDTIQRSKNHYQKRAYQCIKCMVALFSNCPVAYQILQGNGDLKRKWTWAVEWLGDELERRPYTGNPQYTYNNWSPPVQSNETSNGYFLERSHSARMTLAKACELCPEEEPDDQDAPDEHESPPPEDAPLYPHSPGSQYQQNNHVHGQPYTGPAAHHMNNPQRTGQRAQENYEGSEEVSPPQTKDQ
In experiment [10] the target is UniProt O00487. In a few lines:
as §1

Values without a mark were called inactive.

USP46, sequence (P62068 whole entry): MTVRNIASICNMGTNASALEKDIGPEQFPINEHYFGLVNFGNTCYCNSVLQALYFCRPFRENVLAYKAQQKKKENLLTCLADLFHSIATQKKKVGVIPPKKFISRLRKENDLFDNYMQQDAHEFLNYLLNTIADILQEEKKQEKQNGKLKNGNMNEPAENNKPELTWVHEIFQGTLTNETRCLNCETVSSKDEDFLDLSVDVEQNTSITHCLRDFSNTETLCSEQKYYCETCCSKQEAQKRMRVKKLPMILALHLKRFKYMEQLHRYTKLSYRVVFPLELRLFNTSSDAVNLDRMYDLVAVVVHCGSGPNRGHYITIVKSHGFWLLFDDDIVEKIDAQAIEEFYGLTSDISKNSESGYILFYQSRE
USP7, sequence (Q93009 whole entry, looked up): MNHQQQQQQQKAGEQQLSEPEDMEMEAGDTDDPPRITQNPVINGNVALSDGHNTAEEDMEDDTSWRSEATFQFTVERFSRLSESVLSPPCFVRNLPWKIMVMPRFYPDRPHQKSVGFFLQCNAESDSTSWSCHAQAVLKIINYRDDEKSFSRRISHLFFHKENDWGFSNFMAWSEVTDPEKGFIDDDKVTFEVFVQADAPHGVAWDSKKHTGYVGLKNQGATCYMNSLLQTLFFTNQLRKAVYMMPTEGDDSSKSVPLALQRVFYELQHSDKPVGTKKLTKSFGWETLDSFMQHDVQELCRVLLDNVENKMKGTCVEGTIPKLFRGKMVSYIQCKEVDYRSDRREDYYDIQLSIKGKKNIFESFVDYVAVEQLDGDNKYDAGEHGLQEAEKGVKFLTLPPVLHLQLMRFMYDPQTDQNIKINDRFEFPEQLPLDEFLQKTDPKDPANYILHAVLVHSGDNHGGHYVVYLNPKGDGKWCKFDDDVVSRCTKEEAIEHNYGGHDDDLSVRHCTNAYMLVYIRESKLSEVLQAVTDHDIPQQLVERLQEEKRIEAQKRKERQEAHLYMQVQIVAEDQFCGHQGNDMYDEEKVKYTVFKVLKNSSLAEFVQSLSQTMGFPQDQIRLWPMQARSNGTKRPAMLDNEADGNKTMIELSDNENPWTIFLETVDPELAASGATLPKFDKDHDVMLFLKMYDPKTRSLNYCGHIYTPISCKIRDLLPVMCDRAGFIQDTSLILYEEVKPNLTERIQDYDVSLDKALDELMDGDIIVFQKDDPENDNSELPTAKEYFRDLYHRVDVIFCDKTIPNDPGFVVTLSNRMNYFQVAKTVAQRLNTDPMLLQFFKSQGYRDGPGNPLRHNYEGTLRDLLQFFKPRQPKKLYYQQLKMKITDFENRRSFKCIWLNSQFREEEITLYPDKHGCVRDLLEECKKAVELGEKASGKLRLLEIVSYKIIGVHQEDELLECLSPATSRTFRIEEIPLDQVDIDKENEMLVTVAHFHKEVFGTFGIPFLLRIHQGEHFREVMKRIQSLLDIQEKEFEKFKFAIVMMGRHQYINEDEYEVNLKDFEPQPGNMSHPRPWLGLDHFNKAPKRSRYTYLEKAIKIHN
UniProt O00487, sequence (O00487 whole entry): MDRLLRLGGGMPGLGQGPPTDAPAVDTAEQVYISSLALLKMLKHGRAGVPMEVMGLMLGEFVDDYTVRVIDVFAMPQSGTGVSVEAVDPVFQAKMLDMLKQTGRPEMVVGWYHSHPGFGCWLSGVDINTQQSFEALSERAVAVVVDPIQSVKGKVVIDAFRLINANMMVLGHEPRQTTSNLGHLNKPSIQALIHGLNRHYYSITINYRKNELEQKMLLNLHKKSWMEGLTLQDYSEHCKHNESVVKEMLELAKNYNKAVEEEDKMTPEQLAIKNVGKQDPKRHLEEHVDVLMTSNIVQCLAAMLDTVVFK

Consider `Cl.Cn1ncc2c1CCCC2NC(=O)CCl` (stereo not given), for which the “log2 ratio of Biotin-Ahx-Ub-VS probe labelling” value in [1] is 0.564; in [2] it was -0.0969; in experiment [3] it was -1.12 (active); in experiment [4], -0.07; in experiment [5], -0.277; in experiment [6] it was 0.656. Further, the “log2 ratio of Biotin-Ahx-Ub-VS probe labelling” value in [7] was -0.377; in experiment [8], 0.0774; in experiment [9], -0.000676; in experiment [10], -0.128.
